# Compound activity: PubChem BioAssay, Sanford-Burnham Center for Chemical Genomics
# aDG glyco act: alpha-DG glycosylation activation; Pro5-aDG cells, alpha-DG glycosylation AlphaScreen (IIH6); 0% Pro5, 100% B10-LARGE cell signal; activation, % at 10 µM; hit rate 0.22% among 360,000; AID 624168;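 active = activation of at least 8% versus controls, or a plate z-score of at least 8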;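 note: Pro5 are CHO cells carrying HIG-tagged alpha-DG that lacks glycosylation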
# NadD block: inhibitors of Staphylococcus aureus NadD; AID 602399; hit rate 0.78% among 360,000; purified NadD enzyme, colorimetric absorbance read-out; inhibition, % at 20 µM; in the data active = inhibition above about 26%
# MPTP block: permeability transition pore inhibition; inhibition, % at 10 µM; hit rate 1.4% among 360,000; isolated mouse mitochondria, Ca2+ swelling absorbance, 30 min;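 active = inhibition of 50% or more, scaled per plate between neutral and stimulator controls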;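 note: 0% = DMSO wells given calcium and 100% = 1 mM EGTA wells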
# TAG inh: reduces triacylglycerol accumulation in H9c2 cells. AID 651582. hit rate 0.66% among 230,000. inhibition, % at 12.5 µM. Nile Red lipid (TAG) fluorescence; cells loaded with 200 µM oleic acid;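 active = pattern-corrected inhibition of lipid staining of at least 50% with the nuclear-stain viability signal not falling by more than 50%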;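 note: 0% = DMSO wells and 100% = triacsin C control wells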
# NadD inh conf: confirmation of Staphylococcus aureus NadD inhibitors. shares compounds with NadD block. purified S. aureus NadD, colorimetric enzyme assay. inhibition, % at 20 µM. hit rate 13% among 2,000. AID 624309; in the data active = inhibition mostly above about 42%, no sharp cut-off; inactive = mostly below about 42%
# Active calls of the source: *; . = no result shown. An excerpt weighted towards active compounds, which were near 2.7% of everything screened.
SMILES,aDG glyco act,NadD block,MPTP block,TAG inh,NadD inh conf
COc1ccc(OC)c(-c2cc(C(=O)Nc3sc4c(c3C#N)CCC(C)C4)c3ccccc3n2)c1 (configuration not stated),0,15,1,.,.
O=C1O[C@H]([C@@H](O)CO)C(O)=C1O,0,35*,2,-1,2
CCCCNC(=O)COC(=O)c1c2c(nc3ccccc13)/C(=C/c1cccs1)CC2,1,19,-9,.,.
CCC(=O)N(Cc1ccc2c(c1)OCO2)Cc1cc2cc(OC)ccc2[nH]c1=O,0,33*,0,.,12
COc1ccc(-c2cc(C(=O)Nc3ccc(S(=O)(=O)Nc4onc(C)c4C)cc3)c3ccccc3n2)cc1OC,0,19,3,-3,.
CCC(=O)N1CCCC(C)(C(=O)Nc2ccc(C)c(C)c2)C1 (configuration not stated),0,-2,2,-11,.
O=C1NC[C@H](Cc2ccccc2)N(C[C@H]2CCCN2C[C@H](Cc2ccccc2)N2C[C@H](Cc3ccc(O)cc3)N(CC3CCCCCC3)C(=O)C2=O)C1=O,0,31*,1,5,48*
CSc1ncc(CN2CCCC(C(=O)Nc3ccc(-c4ccco4)cc3)C2)cn1 (configuration not stated),0,47*,-1,.,19
CC(C)c1ccc(C(=O)OCC(=O)NC2CCCC2)cc1,0,-5,-1,.,.
Cc1ccc(C(C)C)c(OCc2ccc(C(=O)N/N=C/c3ccc(C(=O)O)cc3)cc2)c1,0,30*,33,-11,3
COc1cc2c(c(OC)c1O)C(=O)CO2,0,-2,0,.,.
C=CCN(C(=O)CC(NC(C)=O)c1ccccc1)c1nc(-c2ccc(S(C)(=O)=O)cc2)cs1 (configuration not stated),0,-4,3,.,.
COc1ccc(C(C(=O)NC2CCCC2)N(C(=O)c2snc(-c3ccc(F)cc3)c2N)c2cccc(F)c2)cc1 (configuration not stated),0,39*,-6,.,6
CC(=O)N(c1ccc(Cl)cc1)c1cn(C(C)=O)c2ccccc12,0,-4,2,-6,.
Nn1c(SCc2ccccn2)nncc1=O,0,2,0,-3,.
O=C(c1ccccc1)c1ccc2nc(-c3ccco3)c(-c3ccco3)nc2c1,0,75*,1,-2,19
Cc1cc(NCCCCO)n2c(nc3ccccc32)c1C#N,0,-3,-1,.,.
CCC1=NN2C(=N)/C(=C/c3ccc(OS(=O)(=O)c4ccc(C)cc4)c(OC)c3)C(=O)N=C2S1,0,29,1,.,.
CCC1CCCCN1C(=O)COc1cccc2c1CCN(C)C2=O (configuration not stated),0,-3,9,-9,.
COc1ccc(Cl)cc1Nc1nc(-c2sc(NC(=O)C(C)(C)C)nc2C)cs1,4,39*,1,7,10
Cc1ccc(NC(=O)/C(=C/c2cccc([N+](=O)[O-])c2)NC(=O)C2CCCCC2)cc1,0,3,7,.,.
NS(=O)(=O)c1cccc(NC(=O)COC(=O)c2cc(-c3ccc(Cl)cc3)nc3ccccc23)c1,0,32*,1,8,37
CCOc1ccc(CCN2C(=O)C(=O)N([C@@H](Cc3ccccc3)CN3CCC[C@H]3CN3C(=O)C(=O)NC[C@@H]3Cc3ccc(O)cc3)C[C@@H]2Cc2ccc(O)cc2)cc1,0,29,-1,.,.
O=C(Cn1c2ccccc2c(=O)c2ccccc21)N/N=C/c1cc([N+](=O)[O-])ccc1N1CCCCC1,0,47*,2,.,9
COc1ccc(CCn2c(=N)c(S(=O)(=O)c3ccc(Cl)cc3)cc3c(=O)n4ccccc4nc32)cc1,0,30*,-2,.,22
SMILES,aDG glyco act,NadD block,MPTP block,TAG inh,NadD inh conf
Cc1ccc(NC(=O)CSc2nc(=O)cc(N)n2-c2ccccc2)cc1,0,-1,0,-2,.
C/C(=N\NC(=O)c1c(Cl)cnn1C)c1ccc(NC(=O)c2ccncc2)cc1,0,4,-12,.,.
C[C@H]1CN([C@@H](C)CO)C(=O)c2cc(C#Cc3cccnc3)cnc2O[C@H]1CN(C)Cc1ccc(F)cc1,0,39*,1,-3,16
COc1ccc(CN(C)C(=O)c2ccncc2)c(OC)c1,0,3,1,-2,.
COc1ccc2nc(/N=C(\N)NC(=O)N3c4ccccc4Sc4ccccc43)nc(C)c2c1,0,6,2,.,.
O=S(=O)(Nc1nc2ccccc2s1)c1cc(F)ccc1F,0,-3,2,8,.
N#C/C(=C\c1ccc(-c2cccc([N+](=O)[O-])c2)o1)C(=O)Nc1nc(-c2cccs2)cs1,0,42*,4,11,-4
CCOc1ccc(CCN2C(=S)N([C@@H](Cc3ccc(O)cc3)CN3CCC[C@@H]3CN3C(=S)NC[C@@H]3Cc3ccccc3)C[C@@H]2CC(C)C)cc1,1,26,0,.,.
N#Cc1cccnc1N1CCN(C(=O)c2cccc3c2C(=O)c2ccc(-c4ccc(F)cc4OCc4ccccc4)cc2S3(=O)=O)CC1,-1,31*,-1,40,0
Cc1cccn2c(=O)c3cc(S(=O)(=O)c4ccc(F)cc4)c(=N)n(Cc4ccco4)c3nc12,0,35*,20,18,7
COc1cccc(C2C(C#N)=C(N)OC3=C2C(=O)CC(c2ccco2)C3)c1OCc1ccc(F)cc1 (configuration not stated),0,31*,-2,5,16
COc1ccc(Cc2c(-c3ccco3)nc3ccc(Cl)cn23)c(C)c1,0,42*,-2,.,8
O=C1C(Cc2ccccc2)Nc2ncnc(N3CCN(c4ccccc4)CC3)c2N1Cc1ccc(Br)cc1 (configuration not stated),0,42*,0,-13,11
Cc1cc2cc(CNC(=O)Nc3cccc(Cl)c3)ccc2n1C,0,34*,4,-16,4
O=C1NC(=O)c2c(Br)c(Br)c(Br)c(Br)c21,0,30*,2,2,7
CC(C)(C)OC(=O)CC[C@@H](C(=O)NCCCCCCCCCCC(=O)N1CCN(C(=O)OC(C)(C)C)CC1)n1cc(CCCCCNC(=O)OC(C)(C)C)nn1,0,32*,1,-8,-4
O=C(O)c1ccc(N=Nc2c(O)ccc3ncccc23)cc1,1,-3,9,.,.
COc1cc(NCCCn2ccc(NC(=O)OCc3ccccc3)nc2=O)cc(OC)c1OC,1,0,-1,12,.
CC(Oc1ccccc1F)C(=O)NNC(=O)C1CC(=O)N(c2ccc3c(c2)OCCO3)C1 (configuration not stated),0,-5,0,-13,.
CCc1cc2c(=O)nc3n(c2s1)Cc1ccccc1/C3=C(/O)c1ccccc1Cl,0,32*,2,-6,6
FC(F)(F)c1ccc(CN2C[C@@H]3C(c4ccc(C(F)(F)F)cc4)C4(c5cccnc5)CC3(C4)[C@H]2c2ccccc2)cc1 (some centres not stated),0,38*,0,-19,22
Cc1ccc(CNC(=O)c2ccc(N3CCC4(CC3)CC(c3cccc(Br)c3)=NO4)c(NC(=O)c3ccc(Cl)c([N+](=O)[O-])c3)c2)cc1,0,34*,0,2,-3
CC(C)C[C@@H]1Cc2[nH][nH]c(=O)c2[C@H](C(C)C)O1,0,1,0,.,.
